From PubChem BioAssay
In the library only some 4.9% were active in any assay of this set; here they are far more common.
Beta apoptosis = inhibitors of cytokine-induced beta cell apoptosis, primary screen, luminescence; 300,000 compounds, 0.8% hits; INS-1E cytokine-induced death, ATP luminescence, 48 h; percent of positive-control rescue, neutral wells zero; protection from apoptosis, % (test concentration not listed);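 active = Every replicate reaches about 75%, or at least half do and their mean reaches it too, limit read from the data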;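 note: 0% = cytokine-treated negative control wells and 100% = positive control rescue; higher means more ATP so stronger rescue from cytokine killing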
Mdm2 MdmX PPI = inhibitors of human Mdm2-MdmX association, primary screen, cell-based, luminescence, split luciferase, SaOS-2, uHTS; inhibition, % at 8 µM; 330,000 compounds, 3% hits; Protein Mdm4 (Homo sapiens) + E3 ubiquitin-protein ligase Mdm2 (Homo sapiens), …; SaOS-2 split-luciferase Mdm2/MdmX complementation;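 active = inhibition of at least 50% at 8 µM in the primary screen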
Calb FLC = C. albicans growth inhibition with fluconazole, primary screen, CaCi-2 strain, Alamar Blue fluorescence; C. albicans CaCi-2 (fluconazole-resistant clinical isolate) + fluconazole, 48 h; growth inhibition, % (concentration not given with the values); 300,000 compounds, 0.57% hits; AID 1979, 2009;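 active = growth inhibition above about 58% in most replicates, limit read from the data, passing the limit was not always enough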;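 note: all wells also contain fluconazole at 8 µg/ml as a sub-toxic cotreatment; 0% = median of DMSO wells and 100% = median of geldanamycin control wells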
PP5 inh = PP5 phosphatase inhibitors, primary screen, biochemical, fluorescence. Serine/threonine-protein phosphatase 5 (Homo sapiens), P53041. purified PP5c, OMFP substrate fluorescence. inhibition, % at 6.7 µM. 320,000 compounds, 0.18% hits. AID 1987, 2009;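 active = inhibition above the campaign's mean inhibition across all tested compounds plus 3 SD, cut at about 9.5% in these data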;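 note: 0% = DMSO only and 100% = 100 µM cantharidin control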
Target sequence (P53041 whole entry, looked up): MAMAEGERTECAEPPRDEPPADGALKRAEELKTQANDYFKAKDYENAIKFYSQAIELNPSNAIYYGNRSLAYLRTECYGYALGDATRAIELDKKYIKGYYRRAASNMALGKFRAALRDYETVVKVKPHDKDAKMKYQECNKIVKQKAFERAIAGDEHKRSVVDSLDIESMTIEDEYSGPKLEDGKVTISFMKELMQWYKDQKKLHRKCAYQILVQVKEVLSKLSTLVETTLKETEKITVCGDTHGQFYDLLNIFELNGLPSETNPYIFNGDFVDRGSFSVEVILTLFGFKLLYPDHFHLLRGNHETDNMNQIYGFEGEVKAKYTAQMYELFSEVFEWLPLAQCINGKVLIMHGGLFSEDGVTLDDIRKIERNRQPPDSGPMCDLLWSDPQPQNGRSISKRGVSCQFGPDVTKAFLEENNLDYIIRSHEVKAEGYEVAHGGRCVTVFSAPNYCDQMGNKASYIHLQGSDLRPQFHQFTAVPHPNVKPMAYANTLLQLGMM
CSC inhib = cancer stem cell viability inhibitors, primary screen, luminescence. cancer stem cell-like cells viability. inhibition, % at 7.5 µM. 300,000 compounds, 1.1% hits. AID 2717, 2010; in the data active = inhibition above about 75%; tested in HMLE shEcad cells
PP1 inh = PP1-alpha phosphatase inhibitors, primary screen, counter-screen for PP5 inhibitor project, biochemical, fluorescence, OMFP substrate, single point; inhibition, % at 6.7 µM; Serine/threonine-protein phosphatase PP1-alpha catalytic subunit (Homo sapiens), P62136; purified PP1alpha; 320,000 compounds, 0.9% hits;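 active = inhibition above the mean inhibition of all tested compounds plus 3 SD, computed separately for each screening campaign, cut at about 15% in these data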
Mdm2-MdmX conf = Mdm2-MdmX complex disruptors, retested hits, confirmation, luminescence, single concentration | shares compounds with Mdm2 MdmX PPI | Mdm2-MdmX binding, luminescent assay | inhibition, % at 8 µM | 10,000 compounds, 55% hits | AID 489028, 2010; in the data active = inhibition above about 40%
FLuc counter = full-length luciferase signal inhibition, confirmation, counter-screen for Mdm2/MdmX interaction inhibitor project, cell-based, single concentration, SaOS-2; shares compounds with Mdm2 MdmX PPI; SaOS-2 full-length luciferase counterscreen, luminescence; inhibition, % at 8 µM; 6,200 compounds, 77% hits;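 active = mean inhibition at 8 µM reaching about 37%, which flags the compound as non-specific, limit read from the data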;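 note: p53-null SaOS-2 cells with luciferase driven by a doxycycline-inducible promoter; compound on cells about two nights before reading with doxycycline added after day one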
Starred values were filed as active, the others as inactive; ? = inconclusive; / = no result shown.

SMILES	Beta apoptosis	Mdm2 MdmX PPI	Calb FLC	PP5 inh	CSC inhib	PP1 inh	Mdm2-MdmX conf	FLuc counter
CC(=O)NC1C(OC(=O)Cc2ccccc2)OC(COC(C)=O)C(OC(C)=O)C1OC(C)=O (stereo unspecified)	-2	8	10	-1	11	0	/	/
CC(C)(O)/C=C/C(=O)[C@](C)(O)C1[C@H](O)C[C@@]2(C)C3CC=C4C(C[C@H](O)[C@@H](O)C4(C)C)[C@]3(C)C(=O)C[C@]12C (stereo partly specified)	52	98*	/	/	53	/	94*	7
O=C(NC1CONC1=O)OCC(Cl)(Cl)Cl (stereo unspecified)	41	14	-4	-2	77*	1	/	/
Cc1ccc(-c2cc(-c3ccccc3)cc(-c3ccccc3)[n+]2-c2ccccc2)cc1	121*	96*	86*	-1	25	-1	92*	13
COC(=O)C1=C(c2ccc(OC(F)(F)F)cc2)C[C@@H]2CC[C@H]1N2C(=O)N1CCC(C)CC1	10	32	/	5	-21	5	/	/
C=CCn1c(O)c(C(C)=NCc2cc(OC)cc(OC)c2)c(=O)[nH]c1=O	-4	49	7	2	66	3	/	/
C[C@]12CC[C@H]3[C@@H](CC[C@]4(O)C[C@@H](O)CC[C@]34C=O)[C@@]1(O)CC[C@@H]2C1=CC(=O)OC1	0	69*	/	-1	101*	-2	69*	28
O=C(Nc1ccc(C(F)(F)F)cc1)c1cccn(Cc2ccc3c(c2)OC(F)(F)O3)c1=O	-2	22	29	1	90*	-4	/	/
C=CC1CN2CCC1CC2c1[nH]c2ccccc2c1CCO (stereo unspecified)	1	24	-4	1	-7	-2	/	/
CCCCCCCCCCCCCCCC[N+](C)(C)C	117*	90*	102*	1	102*	14	76*	9
CC1CCN(c2cc(Br)c([N+](=O)[O-])cc2F)CC1	5	12	-4	0	-18	-2	/	/
Cc1cc(-c2ccccc2)cc(C)[n+]1Cc1ccccc1	109*	-19	-25	0	-15	1	/	/
O=C1CN=C(c2ccccc2F)c2cc(Cl)ccc2N1	-4	14	/	1	-8	2	/	/
COc1cccc(C(=O)C2CCCN(Cc3ccc4nonc4c3)C2)c1 (stereo unspecified)	-2	35	19	2	-6	1	/	/
COc1ccc(OC)c(NC(=O)N2C[C@H]3C[C@@H](C2)c2cccc(=O)n2C3)c1	4	12	-4	-1	-8	-6	/	/
O=[N+]([O-])c1ccc(C2[C@H]3C(c4ccccc4)=NC4(CCCCC4)N23)cc1 (stereo partly specified)	10	20	-19	1	4	1	/	/
CN(C(=O)c1ccc(Cl)nc1)C1(c2ccccc2Cl)CCCCC1=O (stereo unspecified)	/	5	5	0	-4	-1	/	/
CC/C(=C\C=C\[C@@H]1C=C[C@@H]2CCC[C@H]2[C@@H]1C(=O)c1ccc[nH]1)[C@@H]1O[C@@H]([C@@H](C)C(=O)O)CC[C@@H]1C	35	84*	38	3	90*	14	74*	37*
COc1ccc(N=C(C)c2c(O)n(C)c(=O)n(C)c2=O)c(OC)c1	4	16	?	-1	-9	-1	/	/
c1ccc(-c2cc(-c3ccccc3)[n+](-c3ccccc3)c(-c3ccccc3)c2)cc1	113*	89*	?	-1	37	3	92*	56*
CN(Cc1ccccc1)Cc1ccccc1OC(=O)N(C)C	-15	15	-17	1	-7	-3	/	/
FC(F)(F)c1ccc2c(c1)N(CCCN1CCN(CCCl)CC1)c1ccccc1S2	4	61*	-10	4	44	6	23	/
CC12CN3CCN(CC(C3)/C1=N/NC(N)=O)C2	0	23	-3	3	-16	0	/	/
CNC(=O)c1cccn(Cc2ccc(C(F)(F)F)cc2)c1=O	10	56*	-5	2	12	-1	26	/
Cc1nc2ccc(P(=O)(O)O)cc2s1	-6	6	-4	2	-4	0	/	/
SMILES	Beta apoptosis	Mdm2 MdmX PPI	Calb FLC	PP5 inh	CSC inhib	PP1 inh	Mdm2-MdmX conf	FLuc counter
c1ccc(-c2ccncc2)cc1	/	25	/	/	/	/	/	/
COc1ccc(C(CNC(=O)c2ccc3c(c2)CCC3)N(C)C)cc1 (stereo unspecified)	-10	-8	2	3	4	0	/	/
CCCCCc1nc2ccccc2c(=O)n1-c1ccccc1[N+](=O)[O-]	0	-33	14	2	-3	-4	/	/
Cc1ccc(Oc2cc(NN3CCCCC3)c([N+](=O)[O-])cc2[N+](=O)[O-])c([N+](=O)[O-])c1	-1	51*	-5	1	17	-3	28	/
Cc1ccccc1-n1c(O)c(/C=C2/C(c3ccccc3)=Nc3ccccc32)c(=O)[nH]c1=O	15	57*	-3	1	67	2	63*	66*
Nc1c(C(=O)NCCc2ccccc2)c2nc3ccccc3nc2n1CCN1CCOCC1	/	54*	2	6	/	3	28	/
Cc1ccc(-c2cc(-c3ccc(C)cc3)[n+](-c3ccccc3)c(-c3ccc(C)cc3)c2)cc1	122*	93*	106*	2	48	9	94*	12
O=C(CSC1c2ccccc2-c2ccccc21)N/N=C/c1ccc(C(=O)O)cc1	-6	22	-16	3	-9	0	/	/
COC(=O)C1=C(c2cc3ccccc3s2)C[C@@H]2CC[C@H]1N2C(=O)NCc1ccc(C(F)(F)F)cc1	-1	57*	13	3	60	7	18	/
CC1=Nc2cc(C(=O)N3CCC4(CC3)OCCO4)ccc2Sc2ccc(Cl)cc21	1	24	3	3	-12	-4	/	/
CCCCCc1nc2c(c(=O)c3ccccc3n2C)c(=O)n1C1CCCCCC1	111*	69*	37	3	149*	5	35	/
